Assay [1] can be described thus: compound effects on lung adenocarcinoma cell viability – A549, calcein-AM fluorescence, 48 h, basal, profiling panel (AID 1162). The following applies: higher = more signal.
Assay [2] in a line: compound effects on differentiated 3T3-L1 adipocyte viability – cell-based, 3T3-L1 adipocytes, calcein-AM fluorescence, 48 h, basal, profiling panel (AID 1163). The following applies: 3T3-L1 adipocytes viability, higher = more signal.
Assay [3] is described as follows: compound effects on hepatocellular carcinoma cell viability – HepG2, calcein-AM fluorescence, 48 h, basal, profiling panel (AID 1164). Particulars: higher = more signal.
A short description of assay [4]: compound effects on multiple myeloma cell viability – MM1S, calcein-AM fluorescence, 48 h, basal, profiling panel (AID 1165).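 Note: viability of MM1S multiple myeloma cells under basal unstimulated conditions.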 Particulars: higher = more signal.
Assay [5] is described as follows: calcein-AM signal in unstimulated myeloma cells – cell-based, calcein-AM fluorescence, 48 h, PK04 Diversity Set, profiling panel (AID 1166).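 Note: cells grown under basal conditions without added stimulus.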 The following applies: RPMI8226 myeloma viability, higher = more signal.
The nature of assay [6]: JC-1 mitochondrial signal, unstimulated HepG2 cells – cell-based, JC-1 fluorescence, 24 h, 100 nL compound, profiling panel (AID 1167). Particulars: HepG2 mitochondrial potential, higher = more signal.
A short description of assay [7]: JC-1 mitochondrial signal, unstimulated adipocytes – cell-based, JC-1 fluorescence, 3T3-L1 adipocytes, 24 h, 100 nL compound, profiling panel (AID 1168). The following applies: JC-1 mitochondrial fluorescence, higher = more signal, called active from +8 up or from −8 down.
Assay [8] in a line: JC-1 mitochondrial signal, unstimulated myeloma cells – cell-based, JC-1 fluorescence, RPMI8226, 24 h, 100 nL compound, profiling panel (AID 1169). Particulars: JC-1 mitochondrial potential fluorescence, higher = more signal.
Assay [9] is described as follows: JC-1 mitochondrial signal, unstimulated MM1S myeloma – cell-based, JC-1 fluorescence, 24 h, 100 nL compound, profiling panel (AID 1170). The following applies: MM1S mitochondrial potential, higher = more signal.
Assay [10] can be described thus: resazurin metabolic signal in A549 cells – cell-based, resazurin fluorescence, 24 h, PK04 Diversity Set, profiling panel (AID 1171). Particulars: A549 viability, higher = more signal, called active from +8 up or from −8 down. (In general: Resazurin is reduced to fluorescent resorufin, in cell work by metabolically active cells.)

Each structure is given as a SMILES string. The source made the active and inactive calls.
Note: test concentration not given here.

In the case of `C#CCN(Cc1ccccc1Br)C(/C=C/c1ccccc1)CO` (stereo not given), the z-score in assay [1] is -3.65; in [2], -0.011; in assay [3], -3.95; in [4], -3.26; in [5], -4.12; in [6], -2.83. The z-score was 0.165 (inactive) in [7], -1.2 in assay [8], -1.21 in [9] and -0.411 (inactive) in assay [10].

In the case of `CC(C)C[C@@H]1NC(=O)[C@H]2C[C@@H](C(=O)NCCCCCCN(C)C)[C@@H](c3ccc(O)cc3)N2C1=O`, the z-score in assay [1] is -1.06; in assay [2], -0.0009; in [3], -0.59; in assay [4], 0.235; in assay [5], -1.28; in assay [6], -0.438. Further, the z-score was 0.186 (inactive) in assay [7], 0.664 in assay [8], -0.601 in assay [9] and -0.743 (inactive) in assay [10].

`COC(=O)[C@@]1(Cc2ccc(F)cc2)[C@H]2c3cc(C(=O)N(C)C)n(Cc4nc5ccccc5[nH]4)c3C[C@H]2CN1C(=O)c1ccccc1`: the z-score in [1] is -0.788; in [2], -0.0882; in assay [3], -0.49; in [4], -1.09; in assay [5] it was -0.184; in assay [6], -0.0736. In addition, the z-score in assay [7] is -0.156 (inactive); in [8], -0.207; in assay [9], -2.16; in assay [10], 0.406 (inactive).

With `COc1ccc([Si](C)(C)[C@H]2[C@H](CC(=O)N3CCC[C@H]3CO)O[C@@]3(C(=O)N(Cc4cccc(N5C(=O)c6cccc7cccc5c67)c4)c4ccccc43)[C@@H]2C)cc1`, the z-score was -0.577 in assay [1]; 0.453 in assay [2]; -0.507 in assay [3]; -1.99 in assay [4]; -3.99 in [5]; 1.12 in [6]. Also, the z-score was -0.69 (inactive) in [7], -1.12 in [8], -0.388 in [9] and -0.892 (inactive) in [10].

As for `C#CCNC(=O)[C@H](Cc1ccccc1)NC(=O)CCC(=O)O`, the z-score in [1] was -0.281; in assay [2], -0.405; in assay [3], 0.0694; in [4], 0.527; in assay [5], 0.0189; in assay [6], -0.821. In addition, the z-score was -0.536 (inactive) in assay [7], 0.539 in [8], -0.97 in assay [9] and -0.119 (inactive) in [10].

On to `COCCCNC(=O)[C@@]1(Cc2ccccc2)N=C(c2ccc(OCCCO)cc2)O[C@H]1c1ccccc1`, for which the z-score was -0.736 in assay [1]; -0.493 in [2]; -0.104 in assay [3]; -1.03 in [4]; -0.856 in assay [5]; 0.00935 in [6]. Also, the z-score in [7] is 0.425 (inactive); in assay [8] it was -1.11; in [9] it was -0.314; in assay [10], 1.57 (inactive).

Turning to `O=C(NCc1ccccc1)[C@@]1(CCS(=O)(=O)c2ccccc2)N=C(c2ccc(OCCCO)cc2)O[C@H]1c1ccccc1`, the z-score in [1] is 0.364; in [2] it was -0.153; in [3] it was -0.203; in [4] it was -0.335; in assay [5] it was -0.672; in assay [6], 1.17. Moreover, the z-score was 0.802 (inactive) in assay [7], -0.935 in assay [8], -1.58 in [9] and -0.541 (inactive) in [10].

Consider `COc1ccc(CCNC(=O)[C@@H]2c3ccccc3C(=O)N(C3Cc4ccccc4C3)[C@H]2c2ccc(CO)cc2)cc1`, for which the z-score in [1] was 0.595; in [2] it was 0.0644; in [3] it was 0.0079; in assay [4], -0.532; in assay [5] it was -0.0245; in assay [6] it was 1.6. Moreover, the z-score in [7] is 0.00592 (inactive); in assay [8] it was -0.78; in assay [9], -0.0799; in [10], 1.39 (inactive).

Turning to `CCOC(=O)C[C@H]1[C@H](OC(=O)c2ccc(C(=O)c3ccccc3)cc2)[C@@H](NC(=O)c2ccc(-c3ccccc3)cc2)c2cc(OCCCO)ccc2N1C(=O)c1ccccc1`, the z-score in [1] is -0.56; in [2], 0.734; in assay [3], 0.2; in [4] it was -0.821; in assay [5] it was 0.134; in [6] it was 1. The z-score in assay [7] is -0.136 (inactive); in [8], 0.884; in assay [9] it was -0.117; in [10] it was -0.31 (inactive).

Consider `COCCOC(=O)N1C(=O)[C@@]2(c3cc(C#CC4=CCCCC4)ccc31)[C@H](c1ccc(O)cc1)N1[C@H](c3ccccc3)[C@H](c3ccccc3)OC(=O)[C@H]1[C@@H]2C(N)=O`, for which the z-score in assay [1] is 0.505; in assay [2], 0.633; in assay [3], -0.364; in assay [4], -2.77; in assay [5] it was -4.14; in [6], -2.55. The z-score in [7] is 0.29 (inactive); in assay [8], -0.902; in [9] it was -1.19; in assay [10] it was -0.954 (inactive).

For `COc1ccc(C(O)C2C=CC3C(=O)NC(=O)C3N2Nc2ccccn2)c2ccccc12` (stereo not given), the z-score was 0.606 in assay [1]; -1.17 in assay [2]; 0.384 in assay [3]; -0.178 in [4]; 0.384 in [5]; -1.11 in assay [6]. The z-score in assay [7] was 0.296 (inactive); in assay [8], -0.905; in assay [9], -0.143; in assay [10], -0.703 (inactive).

Take `COCCOC(=O)N1C(=O)[C@@]2(c3cc(C#Cc4ccc(OC)cc4)ccc31)[C@H](c1ccccc1OCCO)N1[C@H](c3ccccc3)[C@H](c3ccccc3)OC(=O)[C@H]1[C@@H]2C(=O)N1CCN(c2ncccn2)CC1`: the z-score in [1] is 0.204; in assay [2] it was -0.226; in assay [3], 0.348; in [4] it was -0.653; in assay [5] it was 0.149; in assay [6] it was 0.356. The z-score in [7] is 2.41 (inactive); in [8] it was -0.72; in assay [9], -1.37; in [10], -0.692 (inactive).

As to `COCCOC(=O)N1C(=O)[C@@]2(c3cc(C#CCCO)ccc31)[C@H](C(=O)N1CCc3cc(OC)c(OC)cc3C1)[C@H]1C(=O)O[C@H](c3ccccc3)[C@H](c3ccccc3)N1[C@@H]2c1ccc(O)cc1`, the z-score in assay [1] was -0.235; in [2], 0.0133; in assay [3], 2.58; in [4], 0.587; in assay [5], 0.245; in assay [6] it was -0.404. Also, the z-score was 0.0353 (inactive) in assay [7], -0.385 in assay [8], -0.546 in assay [9] and -0.689 (inactive) in [10].

Regarding `CN1C(=O)C2C=CC(C(O)c3ccc(-c4ccccc4)s3)N(N(c3ccccc3)c3ccccc3)C2C1=O` (stereo not given), the z-score is 0.281 in [1]; -0.905 in assay [2]; 0.391 in [3]; -0.616 in [4]; 0.275 in [5]; 0.748 in [6]. The z-score is -1.98 (inactive) in assay [7], -1.05 in assay [8], -0.434 in [9] and -0.434 (inactive) in assay [10].

In the case of `CC(CO)N1C(=O)[C@@H]2C3C(=O)OCCC/C=C\[C@H]3OC23C=CCN(c2ccc4ccccc4c2)C(=O)[C@@H]13` (stereo not given in full), the z-score is 0.149 in [1]; -0.0935 in assay [2]; 1.14 in [3]; 1.74 in [4]; 0.931 in assay [5]; 0.811 in assay [6]. The z-score is -0.373 (inactive) in assay [7], -0.713 in assay [8], -0.832 in [9] and 0.315 (inactive) in assay [10].

In the case of `COCCOC(=O)N1C(=O)[C@@]2(c3cc(C#CCCO)ccc31)[C@H](c1ccc(OCCO)cc1)N1[C@H](c3ccccc3)[C@H](c3ccccc3)OC(=O)[C@H]1[C@@H]2C(=O)N1CCN(c2ncccn2)CC1`, the z-score in assay [1] was 0.559; in assay [2], 0.344; in assay [3] it was 0.479; in assay [4], -1.32; in assay [5] it was -0.713; in assay [6], 0.503. Further, the z-score in assay [7] was -0.138 (inactive); in assay [8] it was -0.41; in [9], -1.19; in assay [10], 0.253 (inactive).

Values taken from PubChem BioAssay.
